Compound activity (PubChem)
Shiga toxin inh: A qHTS for Small Molecule Inhibitors of Shiga Toxin; Vero cells, Shiga toxin protein synthesis inhibition reporter; 9.2% of 290,000 active; inhibition, % at 38.7 µM; in the data active = inhibition mostly above about 28%, no sharp cut-off; inactive = mostly below about 43%; note: 0% is about no effect
Cycloheximide cs: Cycloheximide Counterscreen for Small Molecule Inhibitors of Shiga Toxin | cell reporter, cycloheximide protein synthesis inhibition counterscreen | max response, % | 12% of 300,000 active; in the data active = max response mostly above about 13%, no sharp cut-off; inactive = mostly below about 14%; note: read at 38.3 µM for the half of the compounds with a filed dose; 0% is about no effect
HCMV antiviral: qHTS Assay for inhibitors of the human cytomegalovirus (HCMV); HFF cells, HCMV-luciferase reporter, 72 h; hits give low values; activity change, negative = inhibition, % at 57.5 µM; 4.5% of 410,000 active; AID 1259415, 2018; in the data active = activity change below about -60%; inconclusive = no clear call, values can overlap the other calls; inactive = above about -39%; note: % is set by controls: 0 for no effect and ±100 for the full control effect
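Two-dose cell screen: HFF monolayers treated with compounds and infected with luciferase-expressing HCMV at 1 PFU/cell, 72 h at 37C, then lysed for luciferase measurement.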
HCV inhibitor: qHTS Assay for Inhibitors of Hepatitis C Virus (HCV); Huh7.5.1 HCVcc-Cre infection, luciferase reporter, 44 h; Potency, µM (top dose mostly 41.8 µM), for the others: at the top dose activity change, negative = inhibition, most hits filed as inhibitors; 3.4% of 340,000 active; note: potency is the fitted concentration of half-maximal effect; % is set by controls: 0 for no effect and ±100 for the full control effect
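1,000 cells/well; 4 h culture; + compound; + HCVcc-Cre (~0.5 moi); 44 h; luciferase substrate, RT 15 min; read 15 sec.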
Pf growth 48h: Primary qHTS for delayed death inhibitors of the malarial parasite plastid, 48 hour incubation; P. falciparum luciferase growth in erythrocytes, 48 h; Potency, µM (top dose mostly 28.7 µM), without a hit: at the highest dose activity change, negative = inhibition, actives largely listed as inhibitors; 5.9% of 310,000 active; AID 504832, 2011; note: potency is the fitted concentration of half-maximal effect; % is set by controls: 0 for no effect and ±100 for the full control effect
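Cell-based growth assay: transgenic P. falciparum expressing firefly luciferase, cultured in red cells within RPMI 1640 containing 0.5% w/v Albumax, 24 mM bicarbonate and gentamycin. A drop in luciferase activity indicates inhibition.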
Pf growth 96h: Primary qHTS for delayed death inhibitors of the malarial parasite plastid, 96 hour incubation. P. falciparum luciferase reporter growth, 96 h. Potency, µM (series often up to 28.7 µM), without a hit: at the top dose activity change, negative = inhibition, hits mostly inhibitors. 6.9% of 320,000 active. AID 504834, 2011; note: potency is the fitted concentration of half-maximal effect; % is set by controls: 0 for no effect and ±100 for the full control effect
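Infected RBCs, 2% Hct / 0.05% parasitemia final; luciferase-reporter P. falciparum; cpd 96 h, 37 C, 5% CO2; luciferase detection reagent; luminescence.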
* marks the source's active call; other numbers are inactive results; ? = inconclusive; . = no result given; [ ] = another dose, or the depositor's remark. The list is not random: actives were taken first. Their share in the collection is about 21%. Unless noted, calls come from the whole dose curve; as a rule, active = well fitted inhibition curve with a large enough effect; inconclusive = small, poorly fitted or top-dose-only effect, or another doubt; inactive = no such curve, though single readings can be large or run the other way.

SMILES	Shiga toxin inh	Cycloheximide cs	HCMV antiviral	HCV inhibitor	Pf growth 48h	Pf growth 96h
CCc1ccc([C@H]2C(C(=O)O)=C[C@@H](CC3CCCC3)N2S(=O)(=O)c2ccc(C)cc2)cc1	.	.	19	?	.	.
Cc1cccc(CN2C(=O)c3ccccc3Sc3ccc(C(=O)N4CCCC4)cc32)c1	.	.	16	.	.	.
COc1ccc(C(=O)N2CC(=O)Nc3ccc(F)cc3C2c2ccc(F)cc2)c(OC)c1 (stereo unspecified)	.	.	3	.	.	.
COc1ccc(-c2nc(-n3c(C)c(C(C)=O)c(C(C)=O)c3C)sc2C)cc1	-8	8	?	?	?	-1%
Cc1ccc(NC(=O)c2ccccc2OCC(=O)Nc2ccccc2F)cc1S(=O)(=O)N(C)C	.	.	0	?	9.3µM*	7.4µM*
O=C(N/N=C/CCc1ccccc1)c1ccccc1	53*	37*	-8	20%	18%	-26%
CCCCN(CCCNC(=O)c1c(C)cc(=O)oc1C)c1ccccc1	-8	12	24	4µM*	?	-11%
O=c1[nH]c2ccccc2nc1-c1cccs1	120*	43*	25	-19%	64%	61%
O=S1(=O)c2ccc(Br)cc2OC2CCCC[C@@H]2N1Cc1ccccc1 (stereo partly specified)	.	.	9	.	.	.
COc1cc(-c2cc(-c3ccc(O)cc3)nc(N)c2C#N)ccc1O	17	5	-70*	?	?	5.9µM*
COc1ccc(OCc2nc(N)nc(Nc3ccccc3)n2)cc1	25	21*	53	-5%	8%	?
COc1ccc(-c2csc(NC(=O)c3ccccc3NS(=O)(=O)c3ccc(C)cc3)n2)cc1	-16	1	-96*	5µM*	-4%	0%
CCCOc1cc(N(CC)CC)ccc1/C=C(/C#N)c1nc2ccc(C)cc2[nH]1	8	16	?	?	7.4µM*	2.6µM*
CN(c1ccccc1)c1nc(N)c([N+](=O)[O-])c(Nc2ccc(F)cc2)n1	-5	7	-15	?	-16%	0%
COc1ccc([N+](=O)[O-])c(C=CC(=O)c2ccccn2)c1	.	.	55	.	.	.
O=C(Cn1ncc2c([nH]c3ccccc32)c1=O)Nc1cc(F)ccc1F	.	.	-19	.	.	.
COc1ccc(N=CC2=C(O)CC(C)(C)CC2=O)cc1	65*	36*	-9	-3%	.	1%
Cc1cccc(OCc2nc(CC(=O)Nc3ccc(C)c(C)c3)cs2)c1	.	.	0	.	.	.
CC1CCN(C(=O)CSc2nnc(NC(=O)Nc3ccccc3)s2)CC1	.	.	-33	.	.	.
CC(O)(c1ccccc1)c1nc(-c2ccc3c(c2)OCO3)cs1 (stereo unspecified)	.	.	16	.	.	.
CCc1nn(CC(=O)NCCc2ccc(S(N)(=O)=O)cc2)c(=O)c2cc3sccc3n12	-4	-1	.	9%	24%	?
OCc1nc2ccccc2n1CCCOc1ccc(Br)cc1	40*	21*	13	-6%	19%	.
CCOc1ccccc1NC(=O)CN1C(=O)NC(Cc2c[nH]c3ccccc23)C1=O (stereo unspecified)	.	.	31	9%	?	?
C=CC[C@@H]1C=C[C@H](O/N=C/[C@@H](NS(=O)(=O)c2ccc(C)cc2)[C@H](C)/C=C/CC(=O)OC)[C@@H](CO)O1	-19	-3	.	1%[8.37 µM]	10%	-27%
CSCCC(NS(=O)(=O)c1ccc2c(c1)oc(=O)n2C)C(=O)N1CCN(c2cc(C)ccc2C)CC1 (stereo unspecified)	.	.	35	.	.	.
SMILES	Shiga toxin inh	Cycloheximide cs	HCMV antiviral	HCV inhibitor	Pf growth 48h	Pf growth 96h
COc1ccc(C2CC(c3cccc(Cl)c3)=NN2c2ccc(S(N)(=O)=O)cc2)cc1 (stereo unspecified)	.	.	1	13µM*	.	.
O=C1CC(c2ccccc2)Oc2cc(O)cc(O)c21 (stereo unspecified)	57*	16*	6	-27%	-4%	?
COC(=O)N1C/C=C\C(c2ccc(OC)cc2)N(Cc2ccc(F)cc2)C(=O)C1 (stereo unspecified)	-11	0	-7	17%	?	?
CC(Oc1ccccc1)C(=O)Nc1nnc(C2CCCCC2)s1 (stereo unspecified)	130*	49*	13	15%	27%	0.0029µM*
Cc1cc(NC(=O)c2cc(C3CC3)on2)n(-c2ccccc2)n1	12	-1	11	11%	13%	2.6µM*
O=C(Cn1ncc(Cl)c(Cl)c1=O)NCC1CCCCC1	-8	30*	-101*	2.8µM*	-18%	-3%
CCCCc1ccc(S(=O)(=O)NCCc2ccncc2)cc1	-20	-2	-63*	11µM*	-12%	.
CN(CC(=O)Nc1cc(S(=O)(=O)N2CCCC2)ccc1Cl)Cc1ccc2c(c1)OCO2	.	.	?	6.3µM*	8.3µM*	?
Cc1nc(C)c(-c2csc(N)n2)s1	-10	-1	-21	19%	-12%	0.33µM*
Cc1ccc(C(=O)Nc2ccc(N3CCN(C(=O)c4ccco4)CC3)cc2)cc1	-4	9	43	-3%	?	-19%
OCCNCC(O)Cn1c2ccccc2c2ccccc21 (stereo unspecified)	14	4	23	8%	34%	?
CCOc1cc(/C=N/N=C(\N)c2nonc2N)cc(Br)c1OCc1cccc2ccccc12	-11	-2	-28	?	-2%	.
CCN1CCC(N(Cc2ccc(F)cc2)C(=O)Nc2ccc(C)c(F)c2)CC1	.	.	65	.	.	.
COC(=O)[C@]12CCCCC=C1N(Cc1cccc3ccccc13)C(=O)[C@H](CC(=O)N1CCN(C(=O)c3ccco3)CC1)C2	.	.	-30	.	.	.
O=C(NCCc1ccc(C(F)(F)F)cc1)C1CCC(=O)N(CCCN2CCCC2=O)C1 (stereo unspecified)	18	12*	11	6%	0%	15µM*
Cc1nc(NC(=O)CSc2nnc(-c3ccccc3)c(-c3ccccc3)n2)c(Cl)cc1Cl	-11	-2	-26	5%	9%	?
CC(=O)Nc1nc(-c2ccc3c(c2)CCN3S(C)(=O)=O)cs1	67*	18*	15	-14%	-23%	27%
CC1CCCC(C)N1/N=C/c1ccc(Cl)cc1 (stereo unspecified)	3	-2	21	11µM*	.	-1%
O=c1nc(N2CCCC2)nc(Nc2ccccc2)[nH]1	7	-3	?	3%	0%	15µM*
CCCCNC(=O)Nc1cc(C)on1	13	12	45	4%	.	46%
CC(C)Cc1ccc(CC(=O)O)cc1	.	.	.	.	-2%	4%
COc1cc(-c2nc3ccccn3c2/N=C/c2cccc(OC)c2O)ccc1O	54	23*	6	5%	5%	54%
CCOC(=O)c1c(N)sc(C(O)(C(F)(F)F)C(F)(F)F)c1-c1ccc(OC)cc1OC	-13	-4	-19	?	12µM*	?
Clc1ccccc1Cc1cn2cc(-c3ccccc3)nc2s1	.	.	76	.	.	.
